Test systems include CDC2L2; CDK2; CDK3; CDK4-cyclinD1; CDK4-cyclinD3; CDK4; CDK5; CDK7.
What all share (conditions): concentration: 1 μM, replicates: in singlicate; n = 1
A further assay concerns T1, CDC2L5.
T1 construct: gene CDK13

Another assay relates to T2, CDK11.
T2 construct: gene CDK19

Each structure is given as a SMILES string.
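Note: KINOMEscan kinase panel screen.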

As for `CC(C)NCC(Cc1ccccc1)NC(=O)c1cc(Br)c(-c2ccnc3[nH]ccc23)s1.Cl.Cl` (stereo not drawn) [GSK1383281], the “%Inh” value with CDC2L2 came out at 39%; in the assay with CDC2L5 it was 0%; in the assay with CDK11 it was 31%; in the assay with CDK2 it was 0%; in the assay on CDK3 it was 0%; with CDK4-cyclinD1 it was 0%. Also, the “%Inh” value was 0% with CDK4-cyclinD3, 0% with CDK4, 0% with CDK5 and 16% in the assay on CDK7.
For `COc1cccc(NC(=O)NCCNc2ccnc(Nc3ccc(F)cc3)n2)c1` [GSK1379879], the “%Inh” value came out at 27% with CDC2L2; 0% in the assay on CDC2L5; 22% in the assay with CDK11; 0% in the assay with CDK2; 0% in the assay with CDK3; 9% with CDK4-cyclinD1. Besides, the “%Inh” value amounted to 1% in the assay with CDK4-cyclinD3, 0% in the assay with CDK4, 0% with CDK5 and 0% with CDK7.
Consider `CN(c1ccc(NC(=O)N2CCN(CCCN3CCOCC3)CC2)cc1)c1ccnc(Nc2ccc(CS(C)(=O)=O)cc2)n1.Cl` [GW830899], for which the “%Inh” value in the assay on CDC2L2 is 1%; in the assay on CDC2L5, 0%; in the assay on CDK11, 0%; with CDK2, 0%; with CDK3 it was 18%; in the assay with CDK4-cyclinD1, 0%. Moreover, the “%Inh” value in the assay with CDK4-cyclinD3, with CDK4, in the assay with CDK5 and in the assay with CDK7 was 0% each time.
As to `CCn1cnc2c(NCc3ccccc3)ncnc21` [SKF-96418], the “%Inh” value in the assay on CDC2L2 was found to be 0%; in the assay on CDC2L5 it was 10%; in the assay on CDK11, 0%; in the assay with CDK2, 0%; in the assay on CDK3, 0%; in the assay with CDK4-cyclinD1, 0%. For the same molecule, the “%Inh” value is given as 0% in the assay on CDK4-cyclinD3, 8% with CDK4, 0% with CDK5 and 0% with CDK7.
With `CC(=O)Nc1cn2nc(Oc3cccc(NC(=O)c4cccc(C(F)(F)F)c4)c3)ccc2n1`, the “%Inh” value amounted to 14% in the assay with CDC2L2; 0% in the assay on CDC2L5; 29% with CDK11; 2% with CDK2; 24% in the assay on CDK3; 0% in the assay with CDK4-cyclinD1. Also, the “%Inh” value in the assay with CDK4-cyclinD3, in the assay with CDK4, in the assay with CDK5 and in the assay with CDK7 was 0% throughout.
Turning to `Cl.O=C(Nc1ccc(Oc2ccc3[nH]c(NC(=O)c4ccco4)nc3c2)cc1)Nc1cc(C(F)(F)F)ccc1F` [GW683134], the “%Inh” value is 1% in the assay with CDC2L2; 0% in the assay with CDC2L5; 88% in the assay with CDK11; 0% in the assay with CDK2; 9% with CDK3; 0% with CDK4-cyclinD1. For the same molecule, the “%Inh” value with CDK4-cyclinD3 is 0%; with CDK4, 4%; in the assay with CDK5, 0%; in the assay with CDK7, 78%.
For the molecule `O=C(O)C(F)(F)F.O=c1[nH]ccc2nc(N[C@@H]3CCNC3)nc(Nc3cc(Cl)cc(Cl)c3)c12` [GSK2188764], the “%Inh” value with CDC2L2 is 24%; in the assay on CDC2L5 it was 0%; with CDK11 it was 2%; in the assay with CDK2, 0%; in the assay with CDK3, 30%; in the assay on CDK4-cyclinD1, 38%. Further, the “%Inh” value in the assay on CDK4-cyclinD3 is 23%; with CDK4, 13%; with CDK5 it was 44%; in the assay with CDK7 it was 85%.
Consider `c1ccc(Oc2ccc(Nc3ccnc4cc(-c5ccc(CN6CCCCC6)o5)ccc34)cc2)nc1` [GW567143], for which the “%Inh” value stood at 9% in the assay on CDC2L2; 0% in the assay with CDC2L5; 0% in the assay with CDK11; 0% in the assay with CDK2; 7% in the assay with CDK3; 0% with CDK4-cyclinD1. Moreover, the “%Inh” value in the assay with CDK4-cyclinD3 came to 0%; in the assay with CDK4, 18%; in the assay on CDK5 it was 0%; with CDK7, 45%.
As to `Nc1ncnc2scc(-c3ccc(NC(=O)Cc4cc(F)ccc4F)cc3)c12.O=C(O)C(F)(F)F` [SB-731254-M], the “%Inh” value with CDC2L2 is recorded as 36%; with CDC2L5, 0%; in the assay on CDK11 it was 99%; in the assay on CDK2 it was 0%; with CDK3, 0%; with CDK4-cyclinD1, 0%. Besides, the “%Inh” value in the assay with CDK4-cyclinD3 is 11%; with CDK4 it was 0%; in the assay with CDK5, 2%; in the assay on CDK7, 0%.
For `Nc1ncc(-c2cn[nH]c2)c2scc(-c3ccc4c(c3)CCN4C(=O)Cc3ccccc3)c12` [GSK2593067], the “%Inh” value in the assay on CDC2L2 is recorded as 0%; in the assay on CDC2L5, 0%; in the assay with CDK11 it was 23%; in the assay on CDK2 it was 0%; in the assay with CDK3 it was 2%; in the assay with CDK4-cyclinD1 it was 0%. For the same molecule, the “%Inh” value with CDK4-cyclinD3, in the assay with CDK4, with CDK5 and in the assay with CDK7 was 0% each time.
On to `CCOc1nccc(-c2c(-c3ccc(F)cc3)ncn2C2CCNCC2)n1` [SB-249175], for which the “%Inh” value is 13% in the assay with CDC2L2; 34% in the assay on CDC2L5; 12% with CDK11; 5% with CDK2; 0% with CDK3; 33% with CDK4-cyclinD1. Besides, the “%Inh” value is reported as 10% with CDK4-cyclinD3, 26% with CDK4, 12% in the assay with CDK5 and 24% with CDK7.
`CCn1c(-c2nonc2N)nc2c(-c3ccccc3)ncc(OCCCN)c21.O=C(O)C(F)(F)F.O=C(O)C(F)(F)F` [GSK260205]: the “%Inh” value with CDC2L2, in the assay on CDC2L5, in the assay with CDK11, in the assay with CDK2, in the assay on CDK3 and with CDK4-cyclinD1 was 0% throughout. The “%Inh” value in the assay with CDK4-cyclinD3, with CDK4, with CDK5 and in the assay with CDK7 was 0% each time.
On to `CC(C)(C)c1ccc(C(=O)Nc2cn3cc(-n4ccnc4)ccc3n2)cc1`, for which the “%Inh” value with CDC2L2 is 1%; in the assay with CDC2L5, 7%; with CDK11, 1%; in the assay with CDK2 it was 12%; in the assay with CDK3, 0%; in the assay on CDK4-cyclinD1, 0%. For the same molecule, the “%Inh” value is on record as 0% with CDK4-cyclinD3, 0% in the assay with CDK4, 8% in the assay on CDK5 and 4% in the assay with CDK7.
As for `O=C(Nc1n[nH]c2cc(-c3cccs3)ccc12)C1CC1` [SB-731284], the “%Inh” value with CDC2L2 amounted to 0%; with CDC2L5, 85%; in the assay with CDK11, 0%; in the assay with CDK2 it was 65%; in the assay on CDK3 it was 16%; in the assay on CDK4-cyclinD1, 0%. Besides, the “%Inh” value in the assay on CDK4-cyclinD3 is 18%; with CDK4, 8%; with CDK5, 0%; with CDK7, 48%.
For the molecule `COc1ccc(C2=C(Nc3cccc(O)c3)C(=O)NC2=O)cc1` [SB-390766], the “%Inh” value stood at 0% in the assay with CDC2L2; 0% with CDC2L5; 93.8% with CDK11; 98.3% with CDK2; 42% in the assay with CDK3; 20% in the assay with CDK4-cyclinD1. In addition, the “%Inh” value in the assay on CDK4-cyclinD3 is 9%; in the assay with CDK4, 35%; in the assay on CDK5 it was 0%; in the assay with CDK7, 0%.
